Source: PubChem BioAssay (NCI)
The panel holds about 83,000 compounds, 20% with a hit somewhere; the sample as a whole holds those more often.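 Cell lines were cultured in 96-well plates, exposed to a single compound concentration, and assessed for percent growth 48 hours later.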 Active and inactive are the calls of the source. Rule for the calls: active = growth percent below 10; inactive = the rest.

Tested on: HL-60(TB) leukemia
Experiment: NCI-60 one-dose screen, 48 h (100 = growth as untreated, 0 = no growth, -100 = all killed)
Details: 10 µM unless noted

| Structure (SMILES) | growth |
| --- | --- |
| COc1ccc(-c2nc3cc(C)ccc3n2CC(=O)N=Nc2c(O)[nH]c3ccc(Br)cc23)cc1 | 39.4% (inactive) |
| O=C(Nc1nc2ccc([N+](=O)[O-])cc2s1)Nc1ccc(Cl)cc1Cl | 50.1% (inactive) |
| CSc1nc(-c2cccc(C)c2)c2cc(-c3ccccc3)n(C)c2n1 | -15.8% (active) |
| O=C1Nc2ccc(F)cc2/C1=C/c1cccc(OCc2ccccc2)c1 | -17.4% (active) |
| COc1cc(/C=C/C(=O)c2ccc(NC(=O)CN3C(=O)NC(C)(c4ccccc4)C3=O)cc2)cc(OC)c1OC (configuration not stated) | -11.5% (active) |
| O=C(Cn1c(-c2ccccc2)nc2ccccc21)N=Nc1c(O)[nH]c2ccc(Cl)cc12 | 57.2% (inactive) |
| O=C(CSc1nnc(-c2c[nH]c3ccccc23)n1-c1ccccc1)Nc1ccc(C(=O)/C=C/c2ccc(Br)cc2)cc1 | 83.2% (inactive) |
| CC(C)c1ccc2c(N)c(C(=O)Nc3cccc(C(F)(F)F)c3)sc2n1 | 66.2% (inactive) |
| O=C(Cn1c2c(sc1=O)[C@H]1[C@@H](O)[C@@H](O)[C@H](O)[C@@H]1CS2)N1CCOCC1 | 109% (inactive) |
| CN1CCc2c(sc3ncnc(N/N=C/c4ccc5ccccc5c4)c23)C1 | -14.6% (active) |
| Cc1cc(C)cc(Oc2cccc(-c3c(C)nnn3C3CCN(CCN(C)C)CC3)n2)c1 | -37% (active) |
| COc1ccccc1C(=O)NN1C(=O)/C(=C/C2=Cc3ccccc3OC2)SC1=S | 97.2% (inactive) |
| O=C(Nc1nc2ccccc2s1)c1ccc(Br)cc1 | 99.1% (inactive) |
| C/C(=C\CSc1ccccc1C(=O)O)CCCC(C)CCCC(C)CCCC(C)C (configuration not stated) | 41.2% (inactive) |
| C=C1CC[C@@H]2[C@]3(C)COC(c4cn(-c5ccccc5)nc4-c4ccccc4)O[C@@H]3CC[C@@]2(C)[C@@H]1C/C=C1/C(=O)OC[C@H]1O (some centres not stated) | -33.7% (active) |
| O=C(NN1C(=O)/C(=C/C=C/c2ccc([N+](=O)[O-])o2)SC1=S)c1ccccc1O | -0.846% (active) |
| O=C(N/N=C/c1c[nH]c2ccccc12)Nc1ccccc1Cl | 0.912% (active) |
| O=c1[nH]c2ccccc2cc1CSc1ccc(Nc2nccc(-c3ccc4ccccc4c3)n2)cc1 | 92.5% (inactive) |
| COc1ccc2[nH]cc(-c3nnc(N)nc3-c3cn(C)c4ncc(Br)cc34)c2c1 | 35% (inactive) |
| CCOP(=O)(OCCCl)c1nc(-c2ccc(C)cc2)oc1NCc1ccccc1 (configuration not stated) | 71.9% (inactive) |
| COc1cc(/C=C/C(=O)c2ccc(NC(=O)CSc3nnc(-c4c[nH]c5ccccc45)n3-c3ccccc3)cc2)cc(OC)c1OC | 38.6% (inactive) |
| CN1C(=O)C2(C(C#N)=C(c3ccc(Cl)cc3)Nc3c2c(-c2ccccc2)nn3-c2ccccc2)c2ccccc21 (configuration not stated) | 50.3% (inactive) |
| CC[C@]12C=CCN3CC[C@]4(C(=C(C(=O)OC)C1)Nc1cc(OC)c([C@@H]5[C@H]6O[C@H]6[C@@]6(CC)CC(C(=O)OC)=C7Nc8cc(OC)ccc8[C@@]78CCN5[C@@H]68)cc14)[C@@H]32 | 25% (inactive) |
| CCOC(=O)/C=C/c1cccc2c1C(=O)NC(C)(c1cc3cc(Br)ccc3oc1=O)N2 (configuration not stated) | 27.3% (inactive) |
| Cc1nc(Nc2ccccn2)sc1C(=O)CC(SCC(=O)Nc1ccc(Cl)cc1)c1ccccc1F (configuration not stated) | 14% (inactive) |
| Nc1nnc(-c2c[nH]c3ncccc23)c(-c2c[nH]c3ccc(Br)cc23)n1 | 42% (inactive) |
| COc1cc(/C=C/C(=O)c2cnn(-c3cc(=O)[nH]c4ccc(Cl)cc34)c2C)cc(OC)c1OC | -23.1% (active) |
